Source: PubChem BioAssay
Activity calls are given as the source filed them.

test system: PRMT1 (protein arginine N-methyltransferase 1); experiment: PRMT1 binders on small-molecule microarrays, primary screen, biochemical, small-molecule microarray, 635 nm fluorescence (AID 1088); details: small-molecule microarray binding, higher = more signal;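 note: binding of Prmt1 protein to compounds spotted on small-molecule microarray slides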

SMILES | composite z-score
O=C(NCCN1CCOCC1)[C@@H]1c2ccccc2C(=O)N(Cc2cc(C(F)(F)F)cc(C(F)(F)F)c2)[C@H]1c1ccc(CO)cc1 | 1.56
C=C(CCCC)/C(=C/C[C@H](OC(C)=O)c1ccccc1OCCO)c1cnc2ccccc2c1 | 1.32
COC(=O)[C@@]1(Cc2ccc(OC)cc2)[C@H]2c3cc(C(=O)N4CCCC4)n(CCc4ccc(O)c(O)c4)c3C[C@H]2CN1C(=O)c1ccccc1 | -0.445
Cc1ccc(S[C@]2(C(=O)NCC(C)C)CC(=O)N(Cc3cc(C(F)(F)F)cc(C(F)(F)F)c3)[C@@H]2c2ccc(CO)cc2)cc1 | 0.407
O=C(NC1CC1)[C@@H]1c2ccccc2C(=O)N(C2Cc3ccccc3C2)[C@H]1c1ccc(CO)cc1 | 1.44
O=C1OCCC=C[C@H]2OC34C=CCN(CCN5CCOCC5)C(=O)[C@H]3N(CCCCCO)C(=O)[C@@H]4C12 (stereo partly specified) | 1.48

test system: not listed separately; experiment: yeast growth modulation, basal conditions, primary screen, YJM789 clinical isolate, OD600, 24 h (AID 1089);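 note: growth of clinical yeast isolate S. cerevisiae YJM 789 seeded 1000 cells per well; test concentration not given here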; details: S. cerevisiae YJM789 growth, higher = more signal, called active from +8 up or from −8 down

SMILES | z-score
COc1ccc(NC(=O)O[C@H]2[C@H](OC(=O)c3cc4ccccc4[nH]3)[C@@H](OC(=O)c3cc4ccccc4[nH]3)[C@@H](OC)O[C@@H]2CO)cc1 | -1.68 (inactive)
C=C(CCCC)C(=O)CC[C@H](OC(=O)c1cccnc1)c1ccc(OCCO)cc1 | 0.0275 (inactive)
C=CCN1C(=O)[C@]2(Cc3ccccc3)N=C(c3ccc(OCCCO)cc3)O[C@@H]2c2ccccc21 | 0.331 (inactive)
CC(=O)NCCCC[C@@H]1NC(=O)[C@H]2C[C@@H](C(=O)NCCCCCNC(=O)CS)[C@@H](c3ccc(O)cc3)N2C1=O | 1.16 (inactive)
C=CCC(OC(C)=O)[C@@H]1[C@@H](N(Cc2cc3ccccc3o2)C(=O)Cc2ccc(OC)cc2)c2cc(OCCCO)ccc2N1C(=O)c1ccc2ccccc2c1 (stereo partly specified) | -0.179 (inactive)
CC(c1ccccc1)C(O)C1C=CC2C(=O)N(c3ccccc3)C(=O)C2N1Nc1ccccc1 (stereo unspecified) | 0.205 (inactive)
COc1ccc([C@H]2C[C@H]3C(Br)=C[C@@]2(CO)C(=O)[C@]32CO2)cc1 | -0.658 (inactive)
COCCOC(=O)N1C(=O)[C@@]2(c3cc(C#CCCO)ccc31)[C@H](c1ccc(OCCO)cc1)N1[C@H](c3ccccc3)[C@H](c3ccccc3)OC(=O)[C@H]1[C@@H]2C(N)=O | 2.66 (inactive)
CCCCN1CC=CC23O[C@@H]4/C=C\CCCOC(=O)C4[C@H]2C(=O)N(CCCCCO)[C@@H]3C1=O (stereo partly specified) | -0.669 (inactive)
NCCCCCCNC(=O)[C@H]1C[C@H]2C(=O)N[C@@H](Cc3ccccc3)C(=O)N2[C@H]1c1cccc(OCCO)c1 | 0.106 (inactive)
COc1ccc([Si](C)(C)[C@@H]2[C@@H](CCn3cc(CCO)nn3)O[C@]3(C(=O)N(Cc4cccc(N5C(=O)c6cccc7cccc5c67)c4)c4ccccc43)[C@H]2C)cc1 | 1.29 (inactive)
CC(=O)Nc1cc(Br)ccc1C(=O)NCc1ccccc1 | -1.76 (inactive)
CCCCCN1CC=CC23O[C@@H]4C=CCOC(=O)[C@@H]4[C@H]2C(=O)N(C(C)CO)[C@@H]3C1=O (stereo partly specified) | -0.076 (inactive)
CCOC(=O)C1=C[C@@H](C(C)C)N(S(=O)(=O)c2ccc(C)cc2)[C@H]1c1ccccc1F | -0.413 (inactive)
CS(=O)(=O)CCOC(=O)C1=CC(CCCO)=CC(C2CC2)N(Cc2cc3c(cc2Br)OCO3)C=C1C(=O)OCCS(C)(=O)=O (stereo unspecified) | -0.955 (inactive)
Cc1c(NC(=O)/C(C#N)=C/c2cccc([N+](=O)[O-])c2)c(=O)n(-c2ccccc2)n1C | -3.18 (inactive)
C=CCN1Cc2ccccc2[C@@H]2OC(c3ccc(OCCCO)cc3)=N[C@]2(CCS(=O)(=O)c2ccccc2)C1=O | 0.863 (inactive)
C=CCNC(=O)[C@@H]1[C@H]2C(=O)O[C@H](c3ccccc3)[C@H](c3ccccc3)N2[C@H](c2ccc(OCCO)cc2)[C@@]12C(=O)N(C(=O)OCCOC)c1ccc(C#CCC(C(=O)OC)C(=O)OC)cc12 | 1.05 (inactive)

SMILES | z-score
CN1C(=O)C2C=CC(C(O)C=Cc3ccc([N+](=O)[O-])cc3)N(Nc3ccccc3)C2C1=O (stereo unspecified) | -0.131 (inactive)
COCCOC(=O)N1C(=O)[C@@]2(c3cc(C#CC4=CCCCC4)ccc31)[C@H](c1ccc(OCCO)cc1)N1[C@H](c3ccccc3)[C@H](c3ccccc3)OC(=O)[C@H]1[C@@H]2C(=O)N1CCc2cc(OC)c(OC)cc2C1 | 2.47 (inactive)
CC(C)CN1C(=O)[C@@]2(c3ccc([N+](=O)[O-])cc3)CC(=O)N(C3CCCCC3)[C@@H]2c2ccc(CO)cc21 | 0.0926 (inactive)
C#CCN1[C@H](/C=C/C2CC2)[C@H](Cc2ccccc2)OC(=O)[C@@H]1Cc1ccccc1 | -0.651 (inactive)
COc1ccccc1CN1C(=O)c2ccccc2[C@@]2(Cc3ccccc3N(CCCN(C)C)C2=O)[C@@H]1c1ccc(CO)cc1 | 0.431 (inactive)
COC(=O)[C@@]1(CCC(=O)OC(C)(C)C)N=C(c2ccc(OCCCO)cc2)O[C@H]1c1ccccc1 | -0.144 (inactive)
O=C(O)[C@@]1(CCS(=O)(=O)c2ccccc2)N=C(c2ccc(OCCCO)cc2)O[C@H]1c1ccccc1 | -0.326 (inactive)
C=CCN(Cc1ccccc1)C(=O)C(c1cccs1)N(C(=O)/C=C\C(=O)O)c1ccc(CCOCCO)cc1 (stereo unspecified) | -1.22 (inactive)
CC(C)NC(=O)[C@@H]1c2ccccc2C(=O)N(C(C)C)[C@H]1c1ccc(CO)cc1 | 0.549 (inactive)
C=CCC(OC(C)=O)[C@@H]1[C@@H](N(Cc2ccc(-c3cccc(C(F)(F)F)c3)o2)C(=O)c2cccc3ccccc23)c2cc(OCCCO)ccc2N1C(=O)Cc1ccc2ccccc2c1 (stereo partly specified) | 0.1 (inactive)
COc1ccc([Si](C)(C)[C@@H]2[C@@H](CCn3cc([C@H](O)c4ccccc4)nn3)O[C@]3(C(=O)N(Cc4cccc(N5CCC5=O)c4)c4ccccc43)[C@H]2C)cc1 | -0.442 (inactive)
O=C(NCCN1CCOCC1)[C@@H]1c2ccccc2C(=O)N(Cc2cc(C(F)(F)F)cc(C(F)(F)F)c2)[C@H]1c1ccc(CO)cc1 | 0.764 (inactive)
C=C(CCCC)/C(=C/C[C@H](OC(C)=O)c1ccccc1OCCO)c1cnc2ccccc2c1 | 0.617 (inactive)
COC(=O)[C@@]1(Cc2ccc(OC)cc2)[C@H]2c3cc(C(=O)N4CCCC4)n(CCc4ccc(O)c(O)c4)c3C[C@H]2CN1C(=O)c1ccccc1 | -0.087 (inactive)
Cc1ccc(S[C@]2(C(=O)NCC(C)C)CC(=O)N(Cc3cc(C(F)(F)F)cc(C(F)(F)F)c3)[C@@H]2c2ccc(CO)cc2)cc1 | -0.463 (inactive)
O=C(NC1CC1)[C@@H]1c2ccccc2C(=O)N(C2Cc3ccccc3C2)[C@H]1c1ccc(CO)cc1 | -0.0411 (inactive)
O=C1OCCC=C[C@H]2OC34C=CCN(CCN5CCOCC5)C(=O)[C@H]3N(CCCCCO)C(=O)[C@@H]4C12 (stereo partly specified) | -0.776 (inactive)
